Source: PMC4552634, “A New Set of Chemical Starting Points with Plasmodium falciparum Transmission-Blocking Potential for Antimalarial Drug Discovery” (PLoS ONE, 2015)
Where two headings read alike, the source gives them in different places. Screen size: about 13,000 compounds; about 3,200 (25%) showed an effect of 50% or more. The list shows a part of the results.

Tested on: P. falciparum stage V gametocytes
Set-up: BacTiter-Glo ATP luminescence viability of purified stage V gametocytes in 384-well plates, per cent inhibition versus DMSO
Settings: 48 h, 5 µM, inhibitor

SMILES	% Inhibition	% Inhibition (% Inhibition)
O=C(Cn1c(CCc2cccc(F)c2F)cc(=O)c2ccccc21)N(CCN1CCCC1)Cc1ccc(-c2ccc(C(F)(F)F)cc2)cc1 [TCMDC-141120]	-20.2%	–
COc1ccc2ncc(C#N)c(CCN3C4CCC3CC(NCc3ccc5c(n3)NC(=O)CS5)C4)c2c1 (stereo not drawn) [TCMDC-135180]	37.34%	–
COc1ccccc1-c1cc(C(=O)N2CCN(S(=O)(=O)c3ccc(C)cc3)CC2)[nH]n1 [TCMDC-124398]	19.71%	–
c1csc(-c2nc(NCC3CCCO3)ncc2-c2ccsc2)n1 (centres unmarked) [TCMDC-125365]	7.159%	–
Cc1ccc(/C=C/C(=O)NCCCCCN2CCC(c3c[nH]c4ccccc34)CC2)cc1 [TCMDC-139236]	53.65%	–
Cc1cc(N(C)CCN(C)C)nc(Nc2ccc(Cl)cc2)n1 [TCMDC-137008]	22.54%	–
O=C(/C=C/c1cccc(Cl)c1)NC1CCC(CN2CCC(c3c[nH]c4ccccc34)CC2)CC1 (centres unmarked) [TCMDC-139715]	–	101.4%
CC(C)(C)NCCN(Cc1ccc(-c2ccc(C(F)(F)F)cc2)cc1)C(=O)Cn1c(SCc2ccc(F)cc2)nc(=O)c2c1CCC2 [TCMDC-140978]	110.1%	–
CCSc1nc2sc3c(c2c(=O)n1-c1ccccc1)CCN(C)C3 [TCMDC-123852]	14.1%	–
NCCCCc1c(-c2ccc(Cl)c(Cl)c2)[nH]c2ccc(Cl)cc12 [TCMDC-125841]	97.12%	–
CCc1ccccc1OCCCON1C(N)=NC(N)=NC1(C)C [TCMDC-131305]	3.059%	–
S=C(NCCCCCN1CCC(c2c[nH]c3ccccc23)CC1)Nc1cc(Cl)cc(Cl)c1 [TCMDC-139171]	-46.2%	–
Cn1c2ccccc2c2c3ccccc3c(CNC(CO)(CO)CO)cc21 [TCMDC-137747]	1.595%	–
Cn1cncc1C(=O)Nc1cccc(-c2ccc(-c3nc4cc(F)ccc4[nH]3)s2)c1 [TCMDC-137066]	61.93%	–
COc1ccc2nccc([C@@H](O)CN3CCC(NC(=O)/C=C/c4cc(F)cc(Br)c4)CC3)c2c1 [TCMDC-141031]	-7.765%	–
O=C(Cn1c(SCc2cccc(F)c2F)cc(=O)c2ccccc21)N(CCn1ccnc1)Cc1ccc(-c2ccc(C(F)(F)F)cc2)cc1 [TCMDC-141468]	91.6%	–
CC(=O)Oc1c(C(=O)C2CCC(C(C)(C)C)CC2)c(OC(C)=O)c2ccccc2c1OC(C)=O (centres unmarked) [TCMDC-138179]	0.9625%	–
O=C(Nc1ccc(-c2nc3ccccc3[nH]2)cc1)c1ccc(Cl)s1 [TCMDC-123725]	-15.63%	–
Cc1cc(N[C@@H](Cc2ccccc2)C(=O)NCc2cccc(F)c2)nc(NCCc2cccs2)n1 [TCMDC-134812]	147.6%	–
O=C(N[C@@H](CC1CCCCC1)C(=O)NCc1cccc2ccccc12)c1ccc(O)c(-c2ccc(Cl)c(Cl)c2)c1 [TCMDC-140879]	41.81%	–
NC1CCN(Cc2cccc(-c3cccc(-c4nc5ccccc5[nH]4)c3)c2)C1 (centres unmarked) [TCMDC-133875]	72.93%	–
CS(=O)(=O)Nc1ccc(OCCCCCCOc2ccc(NS(C)(=O)=O)cc2)cc1 [TCMDC-137531]	17.32%	–
O=c1cc(NCCCN(Cc2ccccc2)Cc2ccccc2)[nH]c2ccccc12 [TCMDC-139368]	-49.11%	–

SMILES	% Inhibition	% Inhibition (% Inhibition)
CN(Cc1cc(C(F)(F)F)cc(C(F)(F)F)c1)C(=O)C1CNCC1c1ccc(F)cc1 (centres unmarked) [TCMDC-137553]	10.31%	–
O=S1(=O)NC2(CCN(CCc3ccc(Cl)cc3)CC2)Nc2cc(F)cc(F)c21 [TCMDC-124990]	-19.76%	–
O=C(Nc1cccc([N+](=O)[O-])c1)Nc1ccc(Cl)c(C(F)(F)F)c1 [TCMDC-123511]	-89.27%	–
CC(C)c1ccc(-c2noc(SCC(=O)N(C)c3ccc(F)cc3)n2)cc1 [TCMDC-124744]	-3.802%	–
c1ccc(CN2CCC(NCc3ccc(-c4cccc(CNC5CCCC5)c4)cc3)CC2)cc1 [TCMDC-140491]	106.1%	–
CCC(C)CN1CCN(c2cc(NC(=O)c3cccs3)ccn2)C(C)C1 (centres unmarked) [TCMDC-134995]	14.25%	–
Cc1cccc2[nH]c(-c3ccc(-c4cccc(NC(=O)NCc5ccc(F)cc5)c4)cc3)nc12 [TCMDC-133303]	-66.9%	–
Cc1cc(C(=O)CN2C(=O)NC3(CCCc4ccccc43)C2=O)c(C)n1Cc1ccc(F)cc1 (centres unmarked) [TCMDC-125057]	-27.15%	–
O=C(N[C@@H](Cc1ccccc1)C(=O)NC1CCCCCC1)c1ccc(O)c(-c2cccc(C(F)(F)F)c2)c1 [TCMDC-140813]	18.86%	–
OCC1CCN(Cc2cccc(C#Cc3cc4ncnc(Nc5ccc(OCc6cccc(F)c6)c(Cl)c5)c4s3)n2)CC1 [TCMDC-138841]	11.44%	–
Oc1ccc(-c2nc3c4cc(I)ccc4c4ccc(I)cc4c3[nH]2)cc1 [TCMDC-124199]	-25%	–
CC(C)c1ccc(NC(=O)c2ccc(CN3CCCN(CC4CCCCC4)CC3)cc2)cc1 [TCMDC-136417]	-19.72%	–
CCCS(=O)(=O)N1CCC(CO)(Cc2ccccc2C(F)(F)F)CC1 [TCMDC-124652]	66.01%	–
O=C(Nc1cccc(OC2CCN(Cc3ccc(F)cc3)CC2)c1)c1ccc(C(F)(F)F)cc1 [TCMDC-133734]	-18.45%	–
CCc1cn2c3c(cc(C(=O)N[C@@H](Cc4ccccc4)[C@H](O)CNC4CCOCC4)cc13)N(CC(F)(F)F)S(=O)(=O)CC2 [TCMDC-135652]	61.24%	–
Cc1cc(NC2CCCC2)nc(Nc2ccccc2C)n1 [TCMDC-133473]	-0.2818%	–
O=C(Nc1ccsc1)Nc1cccc(-c2ccc(-c3nc4ccc(C(F)(F)F)cc4[nH]3)cc2)c1 [TCMDC-133210]	-6.282%	–
CCOC(=O)c1cn(CC)c2cc(OCc3ccccc3)ccc2c1=O [TCMDC-141680]	0.3884%	–
Cc1cc(OCCCn2ccnc2)ccc1-c1csc(NC(N)=NCc2ccccc2)n1 [TCMDC-138931]	31.69%	–
CCC(C)NS(=O)(=O)c1ccc2nc(Nc3ccc(C)c(Cl)c3)n([C@H](C)C(C)(C)C)c2c1 (stereo partly drawn) [TCMDC-136238]	38.05%	–
C[C@H](Cc1ccc(C[C@@H](C)NC[C@H](O)c2cccc(Cl)c2)cc1)NC[C@H](O)COc1ccccc1 [TCMDC-131549]	104.7%	–
O=C(Nc1cccc(OC2CCN(Cc3ccsc3)CC2)c1)c1ccc(C(F)(F)F)cc1 [TCMDC-133737]	-11.34%	–
O=C(NC1CCN(Cc2ccc(F)cc2)CC1)c1ccc(-c2cccc(C(F)(F)F)c2)s1 [TCMDC-134358]	-14.39%	–

SMILES	% Inhibition	% Inhibition (% Inhibition)
CCC1N=C(N)N=C(N)N1OCCCOc1c(Cl)cc(Cl)cc1Cl (centres unmarked) [TCMDC-131697]	23.8%	–
CCOc1cc(Cc2cnc(N)nc2N)cc(OCC)c1-n1cccc1 [TCMDC-137295]	0.7486%	–
CC(Cc1ccc(CSC(C)C)cc1)NCC(O)c1cccc(Cl)c1 (centres unmarked) [TCMDC-131525]	23.17%	–
CCCOc1cc(OCCC)cc(-c2ccc(C(=O)Nc3ccc4ccc(C)nc4c3)c(=O)[nH]2)c1 [TCMDC-141499]	82.34%	–
CN1CCN(c2ccc(Nc3ncc(Cl)c(Nc4cccnc4C(N)=O)n3)cc2)CC1 [TCMDC-134164]	-84.83%	–
CCc1cn(CCOC)c2ccc(C(=O)N[C@@H](Cc3ccccc3)[C@H](O)CNC(C)(C)CCCC(C)C)cc12 [TCMDC-135259]	69.62%	–
O=C(NCCc1ccccc1)N(Cc1ccccc1-c1cccc(CNC2CCCC2)c1)C1CCN(Cc2ccccc2)CC1 [TCMDC-140612]	64.34%	–
Cc1ccccc1C1CCN(C2CCC(NC(=O)/C=C/c3c[nH]c4ccccc34)CC2)CC1 (centres unmarked) [TCMDC-134103]	-47.56%	–
COc1ccc(NC(=O)/C=C/c2cc(Br)ccc2F)cc1OCCN(C(C)C)C(C)C [TCMDC-140668]	-43.25%	–
CCN(CCNC(=O)Cn1c(C)cc2cc([N+](=O)[O-])ccc21)c1cccc(C)c1 [TCMDC-140764]	1.649%	–
O=C(C=Cc1ccccc1O)N1CCC(CN2CCC(c3c[nH]c4ccccc34)CC2)CC1 [TCMDC-139912]	-49.08%	–
COc1cc2nc(N3CCC(CNC(=O)c4ccc(OC(F)(F)F)cc4)CC3)nc(N)c2cc1OC.O=C(O)C(F)(F)F [TCMDC-138211]	-26.96%	–
CCC1(C)CC(CCNCc2ccccc2O)(c2ccccc2OC)CCO1 (centres unmarked) [TCMDC-125080]	19.87%	–
CCOc1cc(C=NNc2nc(C)cc(-n3nc(C)cc3C)n2)ccc1O [TCMDC-124094]	92.61%	–
O=C(/C=C/c1cccc(Cl)c1)NC1CCC(CN2CCC(c3c[nH]c4ccccc34)CC2)CC1 (centres unmarked) [TCMDC-139700]	–	105.2%
CCN(CC)CCN(Cc1ccc(-c2ccc(C(F)(F)F)cc2)cc1)C(=O)Cn1cc(Cc2cnn(C)c2)c(=O)nc1/C=C/c1ccc(F)cc1 [TCMDC-140741]	95.48%	–
Cc1ccc2c(Cl)c(C(=O)N3CC(C)OC(C)C3)sc2c1 (centres unmarked) [TCMDC-125624]	35.35%	–
CC(C)(C)C(=O)Nc1ccc(C(=O)Nc2cccc(-c3nc4ccccc4[nH]3)c2)cc1 [TCMDC-123720]	-0.3051%	–
CCCN(CCC)c1nn2c(=O)c(C(=O)N3CCN(Cc4ccccc4)CC3)cnc2s1 [TCMDC-125272]	-5.242%	–
CCCc1cc(OC)c(C[C@H]2c3cc(O)c(Cl)cc3CCN2C)cc1OC [TCMDC-137779]	20.32%	–
NC(=O)C1Cc2ccccc2CN1CC(=O)Nc1ccccc1Sc1ccccc1 (centres unmarked) [TCMDC-124863]	48.06%	–
CCOC(=O)CC[C@@H](NC(=O)c1ccc(NCc2ccc3ccc4nc(C)[nH]c(=O)c4c3c2)cc1F)C(=O)N[C@@H](Cc1c[nH]c2ccccc12)C(=O)OCC [TCMDC-137320]	27.07%	–
